Screening results: PubChem, National Center for Advancing Translational Sciences (NCATS)
TGFb inhibitor – qHTS for Inhibitors of TGF-b; HepG2 CAGA-GFP TGF-b/SMAD3 reporter, GFP fluorescence, 18 h; TGF-beta stimulated, 500 pg/mL final; Potency, µM (series often up to 46.1 µM), inactives show at the highest dose activity, negative = inhibition, usual class: inhibitors; 1.2% of 410,000 active; AID 588855, 2011; further: on the % scale 0 is the no-effect control and ±100 the full control effect; nearly all actives have a fitted effect of over 65% in size
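Inhibition was scored as loss of TGF-beta-induced (500 pg/mL final, 18 hours, 37 degrees C) GFP in HEPG2 cells carrying a CAGA-GFP reporter, in DMEM with 1% FBS. Well GFP was summed per cell; Activity was normalised to unstimulated and stimulated DMSO wells, then concentration-response fitting.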
ATXN2 expr inh – Primary qHTS for Inhibitors of ATXN expression; HEK-293 ATXN2-luciferase reporter, luminescence, 24 h; Potency, µM (titrated, usually from 57 µM), for inactives: at the highest dose activity change, negative = inhibition, hits mostly inhibitors; 0.72% of 360,000 active; AID 1745845, 2022; further: on the % scale 0 is the no-effect control and ±100 the full control effect; nearly all actives have a fitted effect of over 55% in size
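qHTS (up to 57 uM final) was run with 24 h compound exposure of reporter cells at 37 °C. Each well was multiplexed: SteadyGlo luminescence measured ATXN2-luciferase expression after a fluorogenic Gly-Phe-AFC viability readout (25 uM final).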
DT40 TDP1 no CPT – qHTS for Inhibitors of human tyrosyl-DNA phosphodiesterase 1 (TDP1): qHTS in cells in absence of CPT | 15% of 420,000 active | Potency, µM (highest dose often 46.2 µM), inactives show at the top dose activity change, negative = growth inhibition, hits mostly inhibitors | DT40 Tdp1-/- hTDP1 cells, no CPT, ATP luminescence, 48 h | AID 686978, 2013; further: on the % scale 0 is the no-effect control and ±100 the full control effect; nearly all actives have a fitted effect of over 55% in size
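No-CPT arm: Tdp1-/-;hTDP1 DT40 cells (400/well) plus compounds, incubated ≥48 hr at 37 °C. Readout CellTiter-Glo luminescence.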
HepG2 tox – qHTS for Inhibitors of TGF-b: Cytotox Counterscreen. HepG2 CAGA-GFP viability, ATP luminescence, 18 h. Potency, µM (top dose mostly 46.1 µM), for the others: top-dose activity change, negative = cytotoxicity, usual class: cytotoxic. 0.76% of 410,000 active
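HepG2 CAGA-GFP cells (1000/well, DMEM with 1% FBS) received compound, then TGF-beta at 500 pg/mL final, and were incubated 18 hours at 37 degrees C. Viability was read by CellTiter-Glo luminescence. Media-only wells were set as complete cell-killing and DMSO as no toxicity.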
TDP1 cell CPT – qHTS for Inhibitors of human tyrosyl-DNA phosphodiesterase 1 (TDP1): qHTS in cells in presence of CPT; chicken DT40 Tdp1-/-;hTDP1 cells + 20 nM CPT, ATP luminescence, 48 h; Potency, µM (top dose mostly 46.2 µM), for the others: top-dose activity change, negative = growth inhibition, actives largely listed as inhibitors; 12% of 420,000 active; AID 686979, 2013; further: on the % scale 0 is the no-effect control and ±100 the full control effect; nearly all actives have a fitted effect of over 55% in size
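Cell growth measured by CellTiter-Glo luminescence after a minimum 48 h, 37 C compound exposure with 20 nM CPT in Tdp1-knockout DT40 cells stably expressing hTDP1, seeded 400/well; qHTS titration format.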
ATXN viability – Viability Counterscreen for Primary qHTS for Inhibitors of ATXN expression; S2 cells (HEK-293 line with an ATXN2-luciferase reporter) viability, CellTiter-Fluor protease fluorescence, 24 h; Potency, µM (titrated, usually from 56.7 µM), most hits filed as cytotoxic; 0.49% of 400,000 active; AID 651635, 2014; further: nearly all actives have a fitted effect of over 40% in size
Active calls of the source: *; i = inactive; ? = inconclusive; . = no result given; [ ] = dose if it differs, or a comment. A selection: hits, their analogues and other compounds. The true share with any hit is near 17%. The call rests on the fitted dose curve; in most records, active means well fitted curve in the direction sought with a large enough effect; inconclusive means small, poorly fitted or top-dose-only effect, or another doubt; inactive means no such curve, though single readings can be large; an effect the other way counts as inactive or inconclusive. Potency means the concentration at half of the fitted maximal effect.

SMILES | TGFb inhibitor | ATXN2 expr inh | DT40 TDP1 no CPT | HepG2 tox | TDP1 cell CPT | ATXN viability
COCCn1c(SCc2ccc(OC)c(F)c2)nc2ccccc2c1=O | ? | -24%[11.3 µM] | 21µM* | -17% | 16µM* | i
Cc1cccc(/C=C/c2onc(C)c2S(=O)(=O)N2CCC(C(=O)N3CCCCC3)CC2)c1 | ? | -20% | 18µM* | -2% | 29µM* | i
CC(C)(C)NC(=O)CSc1nsc(SCC(=O)NC(C)(C)C)c1C#N | -5% | 5% | 16µM* | -30% | 23µM* | i
CCOc1ccc(-c2cccc(NC(=O)c3ccco3)c2)nn1 | -15% | 5% | 21µM* | 0% | ? | i
CN(C)CCCNC(=S)N1CCC(C(=O)c2ccc(Cl)cc2)CC1 | 3% | . | 16µM* | -39% | 23µM* | i
CCOC(=O)C1(CC2CC2)CCN(Cc2cc(Cl)c(O)c(OC)c2)CC1 | -1% | ? | -29% | 2% | 6% | i
O=C(CN1CCN(c2ccc(O)cc2)CC1)Nc1ccccc1C(=O)NCCc1ccccc1 | 2% | -26% | 26µM* | -32% | ? | ?
Cc1ccccc1Nc1nnc(SCC(=O)NC2CCCc3ccccc32)s1 (centres undefined) | -1% | -3% | ? | -7% | ? | i
COCCCN(Cc1cccs1)S(=O)(=O)c1c[nH]c(C(=O)OC)c1 | 8% | 5% | 5% | -1% | 1% | i
COc1ccc(/C=N/n2cnc3c([nH]c4ccc(Br)cc43)c2=O)cc1CN1CCOCC1 | -4% | -22% | ? | -13% | 16µM* | i
CCOC(=O)C1CCN(CC(C)(C)NS(=O)(=O)c2ccc(C)cc2)CC1 | 17% | -11% | -25% | 3% | 1% | i
CC1CC=CC2C1C(=O)N(Cc1ccccc1)C2c1ccc(-c2cc3ccccc3s2)cc1F (centres undefined) | 1% | . | . | -1% | . | .
CSCCC(=O)N1CCC(n2nccc2NC(=O)CCCc2ccccc2)CC1 | -15% | . | -26% | 1% | -19% | i
CCO[C@@H]1OC(C(=O)NCc2ccccc2)=C[C@H](c2csc3ccccc23)[C@H]1CCCO | ? | ? | ? | -3% | ? | ?
CCC(=O)N1CCN(c2ccc(NC(=O)COc3ccc(C)cc3C)cc2)CC1 | -3% | -35% | 18µM* | 2% | ? | ?
Cc1ccc(-n2c(C)cc(C(=O)COc3c(CO)cc(F)cc3CO)c2C)cc1C | ? | -20% | 3.7µM* | 2% | 9.2µM* | ?
Cc1c(Cl)cccc1NC(=O)CSc1ncnc2c1cnn2CCc1ccccc1 | 10% | -19% | ? | -23% | -27% | i
CCCS(=O)(=O)N1CC(=O)N(c2ccc(Cl)cc2)C(C)(C(=O)NC2CCCC2)C1 (centres undefined) | 0% | . | -21% | 7% | -21% | .
CC(CCc1ccccc1)NC(=O)CCc1cn(C)c2ccccc12 (centres undefined) | 0% | -11% | 18µM* | -16% | -1% | i
NCCCC[C@H]1CNC(=O)C(=O)N1CCc1cc(C(F)(F)F)cc(C(F)(F)F)c1 | 4% | 5% | -14% | 1% | 6% | i
COC(=O)C1CCN(Cc2ccc3c(c2)CN(C(=O)C2Cc4ccccc4O2)CCO3)CC1 (centres undefined) | . | . | -14% | . | 17%[9.04 µM] | i
NC(=O)c1ccc2nc(-c3ccc(Oc4ccc(Cl)cc4)cc3)[nH]c2c1 | . | 28% | . | . | . | .
CCc1nnc(NC(=O)c2ccc(COc3ccccc3C)o2)s1 | 6% | -5% | -3% | -7% | 8% | i
CC(C)N(CC[C@H](c1ccccc1)c1cc(CO)ccc1O)C(C)C | . | -7% | . | . | . | .
O=C(/C=C/c1ccc(S(=O)(=O)N2CCOCC2)cc1)N1CCN(c2ccc(F)cc2)CC1 | -8% | ? | 3.7µM* | -3% | 7.3µM* | i
SMILES | TGFb inhibitor | ATXN2 expr inh | DT40 TDP1 no CPT | HepG2 tox | TDP1 cell CPT | ATXN viability
O=C(NCCc1ccc(O)cc1)c1[nH]c(C(F)(F)F)nc1-c1ccccc1 | 4% | 9% | -12% | -1% | ? | i
Cc1ccc(S(=O)(=O)/N=C(\c2ccccc2)N(C)S(=O)(=O)c2ccccc2)cc1 | -2% | -9% | ? | -33% | 0% | i
Cc1cc(C(O)c2ncc(-c3ccc(Cl)cc3)[nH]2)ccc1F (centres undefined) | -10% | -15% | ? | -27% | 18µM* | ?
CC[C@]12c3[nH]c4cc(-c5ccco5)ccc4c3CCN1C(=O)[C@@H](CC(=O)NCc1ccco1)C[C@@H]2C(=O)N1CCN(C(=O)c2ccco2)CC1 | ? | 5% | ? | -4% | ? | i
Cc1c(C(=O)OC2CCCC2C)[nH]c2c1C(=O)CCC2 (centres undefined) | -11% | 13% | ? | -19% | 21µM* | i
O=c1cc(O)c2sc(Nc3ccc(F)c(Cl)c3)nc2[nH]1 | 35% | -13%[11.3 µM] | 3.7µM* | 12% | 3.3µM* | i
Cc1cc(OCC(=O)Nc2ccc(CN3CCOCC3)cc2)c2c(C)cc(=O)oc2c1 | 2% | . | 12µM* | -6% | 18µM* | i
Cc1ccc(Nc2c([N+](=O)[O-])c(=O)oc3ccccc23)cc1 | -12% | ? | 12µM* | -16% | ? | i
COc1ccnc(N2CCN(c3ccc(Cl)cc3)CC2)c1C#N | -1% | -7% | ? | 0% | -20% | i
Cc1oc(-c2ccccc2NC(=O)C2CCC2)nc1CNC(=O)c1c(F)ccc(F)c1F | . | . | -14% | . | 3%[9.04 µM] | ?
Cc1cc(-c2ccc(S(=O)(=O)Nc3ccccc3F)s2)on1 | -13% | . | ? | -9% | -18% | .
COCc1ccc(CN2Cc3ccccc3OC(c3ccccc3F)C2)o1 (centres undefined) | . | . | -30% | . | 4%[9.04 µM] | i
O=c1oc2ccc(C#CC3(O)CCCCC3)cc2cc1-n1cc(C2(O)CCCCC2)nn1 | 1% | 1% | -16% | 0% | 4% | i
COc1ccccc1OCC(=O)NCCSCc1ccccc1Cl | -10% | 5% | 18µM* | -11% | ? | i
CC(=O)N(c1ccc2oc(=O)sc2c1)S(=O)(=O)c1ccccc1 | -4% | -9% | 10µM* | -9% | ? | i
CCCSc1ncc(Cl)c(C(=O)Nc2ccc(S(=O)(=O)N3CCCCC3C)cc2)n1 (centres undefined) | . | . | 8.2µM* | -6% | ? | .
CN(Cc1ccco1)C(=O)c1cccc(S(=O)(=O)N2CCN(Cc3ccccc3)CC2)c1 | 0% | . | ? | -11% | ? | i
